Screens from PubChem BioAssay.
Only some compounds are listed: those with a hit (about 9.4% of all), similar ones and a draw of the others.
FLuc modulator: qHTS profiling assay for firefly luciferase inhibitor/activator using purifed enzyme and Km concentrations of substrates (counterscreen for miR-21 project); Luciferin 4-monooxygenase (Photinus pyralis), P08659; purified FLuc, Km substrates, luminescence inhibition; Potency, µM (titrated, usually from 57.5 µM), for inactives: at the top dose activity change, negative = inhibition, most hits filed as inhibitors; 360,000 tested, 6.9% active;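 also: plate controls were vehicle for no effect and reference inhibitor for full effect; nearly all actives have a fitted effect of over 55% in size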
Target sequence (P08659 whole entry, looked up): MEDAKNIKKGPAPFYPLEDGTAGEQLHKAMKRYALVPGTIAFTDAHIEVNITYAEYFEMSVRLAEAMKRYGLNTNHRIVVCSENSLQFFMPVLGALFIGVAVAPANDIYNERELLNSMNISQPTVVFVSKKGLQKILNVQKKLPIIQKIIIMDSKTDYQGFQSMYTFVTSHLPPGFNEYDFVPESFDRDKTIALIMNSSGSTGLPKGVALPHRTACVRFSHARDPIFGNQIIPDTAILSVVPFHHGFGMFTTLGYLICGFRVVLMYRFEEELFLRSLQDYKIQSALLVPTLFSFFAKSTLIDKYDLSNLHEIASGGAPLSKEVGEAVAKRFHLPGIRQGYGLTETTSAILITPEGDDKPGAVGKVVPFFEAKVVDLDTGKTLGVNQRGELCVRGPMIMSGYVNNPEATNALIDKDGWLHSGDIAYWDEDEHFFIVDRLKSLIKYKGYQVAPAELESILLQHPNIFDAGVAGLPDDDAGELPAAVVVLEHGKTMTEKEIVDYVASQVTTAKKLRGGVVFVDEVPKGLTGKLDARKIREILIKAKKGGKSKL
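Purified P. pyralis luciferase (10nM final) with 10uM D-luciferin and 10uM ATP (Km levels) in 50mM Tris acetate pH 7.5, 10mM Mg acetate, 0.01% Tween-20, 0.05% BSA; qHTS 6-point titration, ~60 µM downward; luminescence read.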
ELG1 genotox: qHTS screen for small molecules that induce genotoxicity in human embryonic kidney (HEK293T) cells expressing luciferase-tagged ELG1; HEK293T ELG1-luciferase reporter, luminescence, 16 h; Potency, µM (top dose mostly 46 µM), for inactives: at the highest dose activity change, positive = activation, most hits filed as activators; 330,000 tested, 1.3% active; also: % of control where 0% means no effect; nearly all actives have a fitted effect of over 60% in size
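After overnight (16 hr) compound treatment at 37 °C, ELG1-luciferase HEK293T cells were lysed with ONE-Glo; luminescence quantified 30 min later at room temperature.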
ELG1 repair inh: qHTS screen for small molecules that inhibit ELG1-dependent DNA repair in human embryonic kidney (HEK293T) cells expressing luciferase-tagged ELG1; HEK293T ELG1-luciferase reporter, luminescence, 16 h; DNA damage induced by 5-fluorouridine; Potency, µM (titrated, usually from 46.1 µM), for inactives: at the top dose activity change, negative = inhibition, actives largely listed as inhibitors; 330,000 tested, 2.3% active; AID 504467, 2011; also: % is scaled to controls: 0 for no effect and ±100 for the full control effect; nearly all actives have a fitted effect of over 55% in size
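Overnight (16 hr) co-exposure of 2,000 cells/well to 5-fluorouridine and compound at 37 °C preceded detection. Luciferase was quantified via ONE-Glo luminescence; loss of signal denotes inhibition.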
NPC1 prom act: qHTS Assay for NPC1 Promoter Activators. Huh7 NPC1 promoter luciferase reporter, 24 h. AID 485313, 2010. Potency, µM (doses to about 9.22 µM), without a hit: at the top dose activation, most hits filed as activators. 320,000 tested, 2.4% active; also: % of control where 0% means no effect; nearly all actives have a fitted effect of over 60% in size
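In 1536-well qHTS, Huh7 cells harboring an NPC1 promoter–luciferase construct received compound for 24 h; activation was quantified by luminescence following luciferase reagent addition.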
Rab9 promoter act: qHTS Assay for Rab9 Promoter Activators. Potency, µM (highest dose often 9.22 µM), for inactives: top-dose activation, negative = inhibition, most hits filed as activators. AID 485297, 2010. 320,000 tested, 2.8% active. Huh7 Rab9 promoter-luciferase reporter, luminescence, 24 h; also: % of control where 0% means no effect; nearly all actives have a fitted effect of over 60% in size
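Cell-based reporter: Huh7 stable for Rab9 promoter-driven luciferase, plated in reduced-serum medium with 10% FBS at 1500 cells/well, compound-treated 24 h at 37 °C, luminescence read after 10 min reagent.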
SMN2 splice enh: qHTS Assay for Enhancers of SMN2 Splice Variant Expression | HEK293 SMN2-luciferase splicing reporter, luminescence, 30-36 h | Potency, µM (doses to about 46.1 µM), inactives show top-dose activity change, positive = activation, usual class: activators | 210,000 tested, 2.8% active | AID 1458, 2008; also: % of control where 0% means no effect; nearly all actives have a fitted effect of over 55% in size
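HEK293 cells carry an SMN2 […]–luciferase reporter in which exon 7 inclusion puts luciferase in frame. Cells were plated 10-12 h before compound addition, then incubated 30-36 h at 37C. ONE-Glo luminescence was read; sodium butyrate at 4.5 mM final served as control.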
Starred values were filed as active, the others as inactive; [ ] = dose if it differs, or a comment. Calls follow the shape of the dose curve; as a rule, active = well fitted curve in the direction sought with a large enough effect; inconclusive = small, poorly fitted or top-dose-only effect, or another doubt; inactive = no such curve, though single readings can be large; an effect the other way counts as inactive or inconclusive. Potency is read from the fitted curve at half-maximal effect.

`COc1ccccc1N1CCN(C(=O)c2ccc(S(=O)(=O)N3CCCCCC3)cc2)CC1` gave FLuc modulator 1%, ELG1 genotox -7%, ELG1 repair inh 15µM*, NPC1 prom act -1%, Rab9 promoter act -2% and SMN2 splice enh 0%.
Screening O=C(CSc1nnc(COc2ccccc2Cl)o1)Nc1ccccc1 returned FLuc modulator inconclusive, ELG1 genotox 1%, ELG1 repair inh 9%, NPC1 prom act -2% and Rab9 promoter act -4%.
Cc1ccc(C2CC(=O)N(Cc3ccccc3F)c3c2c(C)nn3-c2nc(C)cc(C)n2)cc1 (centres undefined) was read as FLuc modulator -3%.
Screening Cc1cccc(NC(=O)Cn2c(=O)n(Cc3nc(-c4ccccc4)no3)c(=O)c3ccccc32)c1 returned FLuc modulator -10%.
Screening O=c1c2ccccc2nc2sc(Nc3cccc4ccccc34)nn12 returned FLuc modulator 2%.
`O=C(c1cc(COc2c(F)cccc2F)on1)N1C[C@H]2CC[C@H]1C2` gave FLuc modulator 12µM*, ELG1 genotox 12µM*, ELG1 repair inh inconclusive, NPC1 prom act 3.2µM* and Rab9 promoter act 1.6µM*.
`O=C(CC1(O)C(=O)Nc2ccccc21)c1ccccc1O` (centres undefined) gave FLuc modulator -1%, ELG1 genotox 2%, ELG1 repair inh 2%, NPC1 prom act -4%, Rab9 promoter act 10% and SMN2 splice enh 11%.
Screening Cc1ccc(NC(=O)c2cc(N3CCOCC3)nc3ccccc23)cc1 returned FLuc modulator inconclusive, ELG1 genotox -6%, ELG1 repair inh 15µM*, NPC1 prom act 12%, Rab9 promoter act 1% and SMN2 splice enh -9%.
COc1ccccc1NC(=O)c1sc2nc3c(cc2c1N)CCCCCC3 was read as FLuc modulator -11% and SMN2 splice enh -5%.
`CC(C)c1ccc(/C=C2\C=C(c3ccc4ccccc4c3)OC2=O)cc1` gave SMN2 splice enh 3%[9.22 µM].
Screening Cc1ccc(NC(=O)N2CCCCC2)cc1NC(=O)N1CCCCC1 returned FLuc modulator inconclusive, ELG1 genotox 0%, ELG1 repair inh -7%, NPC1 prom act -5% and Rab9 promoter act -3%.
CCn1c(-c2cc(-c3ccc(C)cc3)nc3ccccc23)n[nH]c1=S was read as FLuc modulator 6.7µM*, ELG1 genotox 7%, ELG1 repair inh -4%, NPC1 prom act 9%, Rab9 promoter act 9% and SMN2 splice enh 5%.
Screening Cc1cc(C)c2c(CN3CCC(C)CC3)cc(=O)oc2c1 returned FLuc modulator 15µM*, ELG1 genotox inconclusive, ELG1 repair inh inconclusive, NPC1 prom act inconclusive and Rab9 promoter act inconclusive.
c1ccc2c(CSc3nnc(-c4ccncc4)o3)cccc2c1 was read as FLuc modulator -12%, ELG1 genotox -1%, ELG1 repair inh 7%, NPC1 prom act -5%, Rab9 promoter act -1% and SMN2 splice enh -28%.
Screening COc1cccc(Cn2c(=O)c(CCc3ccccc3)nc3cnc(OC)nc32)c1 returned SMN2 splice enh -28%.
`Cc1ccc2cc(CCNC(=O)c3ccco3)c(=O)[nH]c2c1C` gave FLuc modulator 4.3µM*, ELG1 genotox inconclusive, ELG1 repair inh inconclusive, NPC1 prom act 3.5µM*, Rab9 promoter act 1.4µM* and SMN2 splice enh 7.1µM*.
